Unmarked numbers belong to inactive results. Results filed as inconclusive are left out. Activity calls are given as the source filed them. Unless noted, the call rests on the fitted dose curve; in most records, active means well fitted curve in either direction with a large enough effect (not every such curve was filed as active); inconclusive means small, poorly fitted or top-dose-only effect, or another doubt; inactive means flat fitted curve, though single readings scatter.
Columns and labels:
[1] = AP1 Signaling Pathway (AID 357); details: ME-180 AP-1-bla reporter, EGF-induced, beta-lactamase ratio, 5 h; at 17.2 µM (top of the series) unless noted;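 further: ME-180 reporter cells stimulated with EGF at its EC50 level; on the % scale 0 is the no-effect control and ±100 the full control effect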
In short: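 Read-out was the 460nm/530nm emission ratio (excitation 405nm) after CCF4 loading for 2.5 hours at room temperature. Cells carried an AP-1-driven beta-lactamase reporter, were stimulated with EC50 EGF plus compound for 5 hours, and AC50 values came from titrations.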

[2] = Stat Signaling Pathway (AID 446); details: ME-180 (cervical carcinoma) SIE beta-lactamase reporter, IL-6 stimulated, 5 h; at 17.2 µM (top of the series) unless noted;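 further: ME-180 cervical cancer cells given 40 pM IL-6 alongside compound; SIE-controlled beta-lactamase reporter measured as 460/530 nm FRET emission ratio; on the % scale 0 is the no-effect control and ±100 the full control effect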
In short: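 Emission at 460 and 530 nm (excitation 405 nm) reports SIE-controlled beta-lactamase in ME-180 cells. Cells received compound with 40 pM IL-6 for 5 hrs at 37 C; data scaled between 300 pM IL-6 and 125 nM JAK-inhibitor controls.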

[3] = target: Glucocorticoid receptor (Homo sapiens) (UniProt P04150); assay: GR-GFP Redistribution (AID 450;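 active means compounds whose dose series gives a full or clear partial fitted curve of increased nuclear translocation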; further: potency means the concentration at half of the fitted maximal effect)
Sequence of Glucocorticoid receptor (Homo sapiens) (P04150 whole entry, looked up): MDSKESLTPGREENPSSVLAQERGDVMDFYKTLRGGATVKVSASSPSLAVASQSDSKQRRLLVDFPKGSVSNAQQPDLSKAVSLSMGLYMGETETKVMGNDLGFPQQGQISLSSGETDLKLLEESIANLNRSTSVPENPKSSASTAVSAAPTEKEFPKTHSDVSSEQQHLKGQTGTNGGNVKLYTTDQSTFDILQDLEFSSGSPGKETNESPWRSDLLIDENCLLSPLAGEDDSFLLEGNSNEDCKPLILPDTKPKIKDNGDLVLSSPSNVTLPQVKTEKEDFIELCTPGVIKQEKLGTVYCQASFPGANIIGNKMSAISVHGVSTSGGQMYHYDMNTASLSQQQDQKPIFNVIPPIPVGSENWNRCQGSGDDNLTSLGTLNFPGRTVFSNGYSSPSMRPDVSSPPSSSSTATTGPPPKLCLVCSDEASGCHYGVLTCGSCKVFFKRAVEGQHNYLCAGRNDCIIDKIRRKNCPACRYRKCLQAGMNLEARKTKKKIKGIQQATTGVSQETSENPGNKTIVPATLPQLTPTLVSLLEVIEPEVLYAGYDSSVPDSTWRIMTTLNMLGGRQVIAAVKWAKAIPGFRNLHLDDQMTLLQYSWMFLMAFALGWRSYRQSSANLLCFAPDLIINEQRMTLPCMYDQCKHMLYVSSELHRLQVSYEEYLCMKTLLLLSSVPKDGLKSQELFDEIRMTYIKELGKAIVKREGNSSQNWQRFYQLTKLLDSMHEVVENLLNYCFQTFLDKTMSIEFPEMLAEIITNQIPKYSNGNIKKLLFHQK

SMILES	activity change, negative = inhibition [1] [%]	activity, negative = inhibition [2]	Potency [3] [µM]
CCCCNC(=O)c1c(N)n(/N=C/c2cccnc2)c2nc3ccccc3nc12	-12	16.8%	> 20.6
CCSc1nnc(NC(=O)C(C(F)(F)F)C(F)(F)F)s1	-16.3	-21.8%	> 20.6
COC(=O)NCC12CC3CC(C1)CC(CNC(=O)OC)(C3)C2	3.64	-1.03%	> 20.6
CCO/C(C)=N/n1c2nc3ccccc3nc2c2c(=O)n(Cc3ccccc3Cl)c(C)nc21	-30	-8.13%	> 20.6
CCCSc1nc(N2CCCC2)c2c(c1C#N)CC(C)(C)OC2	-3.22	6.07%	> 20.6
CCCOc1ccc(Cc2nn[nH]n2)cc1	6.52	2.28%	> 20.6
CCOC(=O)c1[nH]c2ccc(Br)cc2c1NC(=O)CNC	18.8	-1.05%	> 20.6
Cn1ccnc1C(O)c1ccc(OCc2ccccc2)cc1 (configuration not stated)	-6.56	2.08%	> 20.6
CCOc1cccc(-c2nnc3sc(-c4cc(OC)c(OC)c(OC)c4)nn23)c1	3.58	-10.4%	> 20.6
Cn1c(=O)c2c(nc(NCc3ccco3)n2Cc2ccc(Cl)cc2Cl)n(C)c1=O	4.86	-17.6%	> 20.6
CSC1=Nc2sc3c(c2C2=NCCN12)CC(C)(C)OC3	26	14.3%	> 20.6
CCN(CC)CCCn1c(C)cc2c(c1=O)C(c1ccccc1)C(C#N)=C(N)O2 (configuration not stated)	1.7	2.65%	> 20.6
O=C1C=C(N2CCN(C3=CC(=O)CCC3)CC2)CCC1	20.4	13.1%	> 20.6
COCCCNC(=O)c1c(N)n(/N=C/c2cccs2)c2nc3ccccc3nc12	24.9	21.4%	> 20.6
CCCCNC(=O)C(C#N)c1nc2ccccc2nc1N1CCN(c2ccccc2F)CC1 (configuration not stated)	-4.46	0.859%	> 20.6
CCOC(=O)c1ccc(N2C(=O)CC(Sc3nnc(C)s3)C2=O)cc1 (configuration not stated)	6.1	1.82%	> 20.6
Cc1ccc(/C(O)=C2/C(=O)C(=O)N(Cc3ccco3)C2c2cccs2)cc1 (configuration not stated)	2.29	-12.7%	> 20.6
CCCCCc1ccc(-c2ccc(=O)[nH]n2)cc1	7.59	13.6%	> 20.6
c1ccc(N2CCN(c3nc(NCc4ccco4)c4ccccc4n3)CC2)cc1	-16.8	-28%	> 20.6
O=c1[nH]c(CN2CCCCC2)nc2c1C1(CCCC1)Cc1ccccc1-2	14.5	-7.96%	> 20.6

SMILES	activity change, negative = inhibition [1] [%]	activity, negative = inhibition [2]	Potency [3] [µM]
c1ccc2c(N3CCCCC3)nc(N3CCCCC3)nc2c1	21.1	-3.49%	> 20.6
CCOc1nc(SCCOc2ccc(C)cc2)nc(N(C)C)n1	-8.15	-4.82%	> 20.6
COc1ccc(CCNc2oc(COc3ccccc3)nc2C#N)cc1	-23	-23.3%	> 20.6
N#Cc1c(N)n(CCOC(=O)c2cccc(Br)c2)c2nc3ccccc3nc12	-0.25	16.2%	> 20.6
CCN(CC)CCNc1nc(-c2ccco2)c2c(c1C#N)CC(C)(C)OC2	12.8	14.7%	> 20.6
O=S(=O)(N[C@@H]1C[C@H]2CC[C@@H]1C2)c1cccs1	-5.92	-0.621%	> 20.6
CN(CC(O)COc1ccc(OCC(O)CN(C)C2CCCCC2)cc1)C1CCCCC1 (configuration not stated)	11.3	12.2%	> 20.6
Cc1c(N=Cc2c(O)n(C3CCCCC3)c(=O)[nH]c2=O)c(=O)n(-c2ccccc2)n1C	-6.37	-1.79%	> 20.6
Oc1ccc(Br)cc1-c1cc(-c2ccccc2F)[nH]n1	13.3	-0.726%	> 20.6
COc1ccc(N/C=C(\C#N)c2nc3ccccc3n2C)c(OC)c1	-21.3	-22%	> 20.6
O=c1[nH]c(=O)n(Cc2ccco2)c2c1C(C(F)(F)F)(C(F)(F)F)N=C(c1ccco1)N2	3.52	-26.4%	> 20.6
COc1cc2[nH]c3c(=O)n(CCN(C(C)C)C(C)C)cnc3c2cc1OC	-1.5	6.66%	> 20.6
Nc1nc2n(n1)C(c1cccs1)CC(c1ccc(F)cc1)N2 (configuration not stated)	5.72	1.08%	> 20.6
O=C(c1cccs1)N1CCC(N2CCN(c3ccccc3)CC2)CC1	9.88	-2.08%	> 20.6
CCOc1ccccc1N1CCN(c2nc3ccccc3nc2C(C#N)C(=O)OC(C)C)CC1 (configuration not stated)	16.5	-13.8%	> 20.6
Cc1ccc(S(=O)(=O)/C(C#N)=C/c2c(N3CCN(C)CC3)nc3c(C)cccn3c2=O)cc1	9.07	-7.22%	> 20.6
CCSc1nc2sc3c(c2c2nnc(SCC(=O)NCc4ccco4)n12)CCCC3	-11.8	-18.7%	> 20.6
Cc1c(O)c(CN2CCCC2)cc2c1oc(=O)c1ccccc12	4.42	-9.48%	> 20.6
CN1CCN(CC(=O)Nc2nc(-c3ccccc3)cs2)CC1	9.16	-4.84%	> 20.6
CC1(C)Cc2nc(NCCCO)c(C#N)cc2CO1	-6.96	7.31%	> 20.6

SMILES	activity change, negative = inhibition [1] [%]	activity, negative = inhibition [2]	Potency [3] [µM]
COCCOC(=O)c1c(C)nc(SCC(=O)Nc2ccc(OC)cc2)c(C#N)c1-c1ccco1	-13.3	-16.8%	> 20.6
COc1cccc(-c2nc(N3CC(C)CC(C)C3)c3ccccc3n2)c1O (configuration not stated)	13.7	8.47%	> 20.6
CCN(CC)c1nc(-c2cccc(OC)c2O)nc2ccccc12	-20.9	-20%	> 20.6
CC(C)COc1ccc(C(=O)OCCN2CCOCC2)c(O)c1	1.3	0.653%	> 20.6
CCC(NC(C)C)C(O)c1ccc(O)c2[nH]c(=O)ccc12 (configuration not stated)	-12.1	11.4%	> 20.6
CCCc1cc(=O)oc2c(CN3CCCC3)c(O)c(Cl)cc12	-8.98	0.152%	> 20.6
CCCC(=O)Nc1nn(CCC)c2nc3ccccc3cc12	-2.33	-4.63%	> 20.6
CCc1nc(NC2CCCCC2)c(C#N)c2c1COC(C)(C)C2	7.15	7.37%	> 20.6
C=CCNc1nc(N2CCCCC2)c(C#N)c2c1CN(Cc1ccccc1)CC2	1.37	-3.92%	> 20.6
COc1ccc(CSC2=NCCN2)cc1Cl	15.6	8.84%	> 20.6
C=CCSc1nnc2n(-c3ccccc3OC)c(=O)c3c4c(sc3n12)CCC4	7	6.42%	> 20.6
COc1ccc(Nc2cc(C)nc3ccccc23)cc1	10.5	5.77%	> 20.6
C=CCOn1c(=O)c(-c2cc3ccccc3o2)[n+]([O-])c2ccccc21	-28.9	-8.42%	> 20.6
Cc1nc(-c2cn[nH]c2)c2cc(C)oc2n1	-1.95	-3.87%	> 20.6
CC(C)Sc1nc(N2CCCC2)c2c(c1C#N)CC(C)(C)OC2	-10.5	-9.04%	> 20.6
CCOC(=O)N1CC=C2C(C#N)=C(N)C(C#N)(C#N)[C@H](c3cccs3)[C@H]2C1	6.03	-16%	> 20.6
CC1CN(C2CCN(C(=O)c3ccccc3)CC2)CC(C)O1 (configuration not stated)	-5.21	3.62%	> 20.6
O=C(O)CCCCCCC1C(=O)NC(=O)N1CCC(O)C1CCCCC1 (configuration not stated)	-4.54	14.6%	> 20.6
Cc1ccc(S(=O)(=O)N2CCN(c3nc(C)c4c(c3C#N)CC(C)(C)OC4)CC2)cc1	1.26	89.5% [activator] (active)	> 20.6
